# According to paper PMC5540273 (PLoS ONE, 2017):
# What was measured:
# Settings in all cases: concentration: 1 μM, replicates: in singlicate; n = 1
# [1] = test system: NEK11
# [2] = test system: NEK1
# [3] = test system: NEK2
# [4] = test system: NEK3
# [5] = test system: NEK4
# [6] = test system: NEK5
# [7] = test system: NEK6
# [8] = test system: NEK7
# [9] = test system: NEK9
# [10] = test system: T1, NIK
# T1 construct: gene MAP3K14
# [11] = test system: T2, NIM1
# T2 construct: gene MGC42105
# [12] = test system: NLK
# [13] = test system: T3, OSR1
# T3 construct: gene OXSR1
# [14] = test system: PAK1
# [15] = test system: PAK2
# [16] = test system: PAK3
# [17] = test system: PAK4
# [18] = test system: PAK6
# [19] = test system: PAK7
# [20] = test system: T4, PCTK1
# T4 construct: gene CDK16
# 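Further: KINOMEscan kinase panel screen.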
SMILES,%Inh [1],%Inh [2],%Inh [3],%Inh [4],%Inh [5],%Inh [6],%Inh [7],%Inh [8],%Inh [9],%Inh [10],%Inh [11],%Inh [12],%Inh [13],%Inh [14],%Inh [15],%Inh [16],%Inh [17],%Inh [18],%Inh [19],%Inh [20]
CN(C)CCOc1ccc(-c2cc(-c3ccc(Cl)c(O)c3)c(-c3ccncc3)[nH]2)cc1.Cl.Cl [SB-684387],38%,9%,14%,2%,0%,22%,0%,0%,17%,0%,40%,66%,7%,8%,6%,0%,0%,0%,20%,1%
Cc1cc(-c2ccnc(Nc3cccc(C#N)c3)n2)cc(C)c1O [GSK1440913],1%,0%,0%,43%,1%,83%,0%,0%,13%,62%,12%,16%,13%,34%,28%,0%,0%,0%,0%,16%
O=C(O)C(F)(F)F.O=c1[nH]ccc2nc(N[C@@H]3CCNC3)nc(Nc3ccc4c(c3)S(=O)(=O)CC4)c12 [GSK2181306],0%,6%,46%,8%,16%,0%,3%,5%,19%,77%,67%,28%,76%,97.2%,95.2%,99.9%,99.5%,94.6%,99.9%,85%
O=C(Nc1n[nH]c2nc(-c3ccccc3O)ccc12)C1CC1 [SB-711880],0%,0%,0%,18%,0%,0%,0%,3%,6%,18%,0%,10%,0%,0%,0%,0%,33%,8%,26%,11%
CSc1ccc(NC2=C(c3ccc(Cl)cc3)C(=O)NC2=O)cc1 [SB-317658],28%,4%,0%,0%,0%,29%,33%,0%,1%,21%,0%,0%,6%,2%,28%,36%,2%,29%,0%,0%
CS(=O)(=O)c1cccc(CNc2nc(Nc3ccc4c(c3)CCC(=O)N4)ncc2C(F)(F)F)c1,0%,0%,0%,37%,0%,28%,6%,0%,0%,0%,5%,0%,0%,0%,0%,0%,0%,0%,0%,0%
CN(c1ccc(F)c(NC(=O)c2cccc(OC(C)(C)C#N)c2Cl)c1)c1ccc2nc(NC(=O)C3CC3)sc2n1,0%,3%,0%,7%,1%,0%,0%,8%,5%,0%,8%,78%,5%,5%,0%,27%,0%,0%,0%,2%
COC(=O)Nc1nc2ccc(Oc3ccc(NC(=O)Nc4cc(C(F)(F)F)ccc4F)cc3)cc2[nH]1.Cl [GW654607],0%,0%,0%,0%,0%,13%,0%,19%,57%,60%,0%,34%,15%,0%,0%,22%,0%,0%,0%,4%
CN(C)CCNS(=O)(=O)c1ccc(-c2ccnc3[nH]ccc23)cc1 [GSK977620],0%,99.8%,0%,0%,4%,1%,1%,0%,0%,0%,13%,20%,30%,34%,32%,71%,56%,64%,58%,7%
Nc1ncnc2scc(-c3ccc(NC(=O)Cc4cc(F)ccc4F)cc3)c12.O=C(O)C(F)(F)F [SB-731254-M],36%,20%,24%,35%,16%,47%,3%,0%,20%,0%,0%,4%,11%,7%,32%,46%,0%,0%,1%,2%
Cn1cc(-c2ccc3c(c2)CCN3C(=O)Cc2cc(F)cc(F)c2F)c2c(N)ncnc21 [GSK2634140],38%,7%,84%,0%,32%,8%,18%,0%,8%,26%,8%,0%,14%,16%,12%,35%,0%,0%,0%,6%
CNc1nccc(-c2ccc3c(N)n[nH]c3c2)n1 [GSK2206003],0%,4%,2%,2%,0%,14%,0%,0%,9%,33%,15%,14%,18%,4%,9%,48%,4%,5%,9%,0%
COC(=O)Nc1nc2ccc(Oc3ccc(CC(=O)Nc4cc(C(F)(F)F)ccc4F)cc3)cc2[nH]1 [GW680903],0%,0%,0%,6%,14%,13%,0%,0%,45%,25%,26%,22%,3%,19%,22%,15%,0%,0%,97.7%,0%
O=C(Nc1n[nH]c2nc(-c3cccc(O)c3)ccc12)C1CC1 [SB-711805],7%,4%,2%,19%,0%,0%,0%,0%,8%,8%,0%,96.7%,0%,0%,18%,0%,0%,100%,4%,52%
O=C(Nc1c(F)cccc1F)c1cc(C(=O)c2ccccc2F)c[nH]1 [GSK1326180],16%,0%,0%,0%,0%,0%,0%,0%,5%,0%,0%,0%,34%,0%,0%,0%,0%,0%,0%,0%
CC(=O)Nc1cn2nc(Oc3cccc(NC(=O)c4cccc(C(F)(F)F)c4)c3)ccc2n1,0%,0%,0%,8%,0%,8%,3%,0%,0%,0%,0%,16%,0%,9%,15%,16%,15%,12%,0%,0%
Cc1ccc(O)cc1Nc1ccnc2ccc(C(C)(C)C)cc12 [GW856805],23%,21%,9%,39%,1%,17%,20%,25%,10%,31%,52%,1%,30%,23%,50%,0%,17%,34%,2%,12%
COc1ccc(C)c(Nc2ccnc(Nc3ccc(-c4cnc[nH]4)cc3)n2)c1.Cl [GW784041],0%,0%,2%,7%,0%,14%,0%,4%,0%,0%,0%,13%,0%,0%,12%,20%,6%,10%,0%,0%
Fc1cc(Cl)ccc1Nc1ccnc2cc(-c3ccc(CN4CCOCC4)o3)ccc12 [GW560109],0%,0%,13%,0%,15%,1%,0%,3%,0%,4%,15%,10%,8%,0%,0%,5%,0%,0%,0%,1%
Nc1ncc(-c2cn[nH]c2)c2scc(-c3ccc4c(c3)CCN4C(=O)Cc3ccccc3)c12 [GSK2593067],87%,7%,85%,0%,11%,21%,3%,0%,0%,3%,17%,0%,13%,0%,0%,51%,0%,0%,0%,3%
COc1cc(Nc2nccc(N3CCC(NC(=O)Nc4ccc5c(c4)OCO5)C3)n2)cc(OC)c1OC (stereo not shown) [GSK1379766],0%,46%,20%,45%,26%,100%,18%,29%,21%,20%,4%,0%,0%,0%,0%,0%,0%,0%,4%,16%

SMILES,%Inh [1],%Inh [2],%Inh [3],%Inh [4],%Inh [5],%Inh [6],%Inh [7],%Inh [8],%Inh [9],%Inh [10],%Inh [11],%Inh [12],%Inh [13],%Inh [14],%Inh [15],%Inh [16],%Inh [17],%Inh [18],%Inh [19],%Inh [20]
Cl.O=C(Nc1ccc(Oc2ccc3[nH]c(NC(=O)c4ccco4)nc3c2)cc1)Nc1cc(C(F)(F)F)ccc1F [GW683134],0%,0%,2%,0%,0%,0%,0%,0%,79%,13%,4%,6%,8%,0%,0%,59%,0%,0%,0%,7%
CC(C)(C)c1ccc(C(=O)Nc2cn3cc(-n4ccnc4)ccc3n2)cc1,0%,0%,0%,35%,0%,13%,2%,0%,3%,0%,3%,0%,0%,30%,42%,20%,10%,6%,0%,6%
Cn1cc(-c2cnc(N)c3c(-c4ccc5c(c4)CCN5C(=O)Cc4ccccc4)csc23)cn1 [GSK2593074],47%,0%,28%,1%,0%,5%,0%,0%,0%,0%,0%,17%,0%,17%,0%,13%,0%,17%,3%,0%
Cc1ccc(Nc2ccnc(Nc3ccc(C)c(F)c3)n2)cc1O.Cl [GW582868],3%,0%,1%,10%,7%,4%,0%,0%,0%,10%,3%,62%,8%,0%,0%,0%,0%,0%,0%,0%
COc1cccc2c(-c3ccncc3)c(-c3ccc(F)cc3)nn12 [GW468513],0%,0%,0%,0%,4%,7%,0%,0%,0%,0%,14%,86%,7%,0%,10%,61%,0%,0%,0%,0%
COc1cccc(CC(=O)N2CCc3cc(-c4cn(C)c5ncnc(N)c45)ccc32)c1 [GSK2608899],49%,21%,74%,4%,44%,24%,18%,11%,25%,0%,0%,5%,6%,13%,4%,50%,2%,0%,18%,3%
COc1cccc(NC(=O)NCCNc2ccnc(Nc3ccc(F)cc3)n2)c1 [GSK1379879],0%,0%,0%,9%,0%,11%,0%,0%,0%,27%,17%,8%,17%,16%,8%,0%,0%,0%,0%,0%
Fc1cc(Cl)ccc1Nc1ccnc2cc(-c3ccc(CN4CCSCC4)o3)ccc12 [GW560106],22%,0%,1%,5%,0%,9%,0%,0%,5%,28%,23%,30%,0%,8%,4%,45%,0%,0%,0%,0%
CN(c1ccc2c(c1)nc(NCc1ccccc1)n2C)c1ccnc(Nc2ccc(CS(C)(=O)=O)cc2)n1.Cl [GW811603],0%,0%,0%,20%,0%,0%,60%,8%,55%,33%,22%,0%,0%,0%,0%,42%,22%,13%,2%,0%
Nc1ncc(-c2ccc3nccc(-c4ccncc4)c3c2)cc1S(=O)(=O)N1CCCCC1 [GSK1693850],0%,2%,8%,4%,0%,18%,0%,0%,15%,11%,0%,13%,5%,18%,8%,14%,0%,0%,18%,0%
CCn1cnc2c(NCc3ccccc3)ncnc21 [SKF-96418],0%,0%,0%,24%,0%,0%,0%,0%,0%,32%,17%,0%,0%,11%,42%,0%,0%,0%,0%,0%
c1ccc(Oc2ccc(Nc3ccnc4cc(-c5ccc(CN6CCCCC6)o5)ccc34)cc2)nc1 [GW567143],0%,0%,0%,0%,25%,0%,0%,0%,2%,6%,69%,13%,4%,16%,16%,33%,0%,0%,8%,0%
CN(c1ccc(NC(=O)N2CCN(CCCN3CCOCC3)CC2)cc1)c1ccnc(Nc2ccc(CS(C)(=O)=O)cc2)n1.Cl [GW830899],0%,0%,14%,9%,0%,3%,14%,0%,0%,0%,0%,0%,0%,0%,0%,0%,0%,25%,2%,0%
Cc1ccc(O)cc1Nc1ccnc2cc(-c3ccc(CN4CCCCC4)o3)ccc12 [GW557777],0%,0%,11%,3%,0%,0%,0%,9%,0%,0%,0%,19%,0%,24%,23%,0%,13%,21%,7%,0%
Cc1cc(-c2c(-c3ccc(F)cc3)ncn2CCCN2CCOCC2)nc(N)n1 [SB-222517],0%,33%,0%,25%,0%,0%,9%,0%,0%,12%,0%,17%,0%,0%,66%,0%,1%,1%,0%,0%
CN1CCN(Cc2ccc(NC(=O)Nc3ccc(N(C)c4ccnc(Nc5ccc(CS(C)(=O)=O)cc5)n4)cc3)cc2)CC1.Cl [GW827654],19%,45%,0%,16%,24%,98.3%,3%,30%,49%,0%,42%,0%,0%,24%,65%,62%,98.4%,34%,51%,22%
CCNc1nccc(-c2c(-c3ccc(F)cc3)ncn2C2CCN(C)CC2)n1,0%,1%,0%,0%,0%,5%,0%,1%,0%,0%,0%,95%,0%,7%,8%,0%,2%,30%,0%,0%
COc1cc(Nc2nccc(N3CCC(NS(=O)(=O)c4ccc(NC(C)=O)cc4)CC3)n2)cc(OC)c1OC [GSK1379825],0%,83%,1%,89%,3%,100%,62%,86%,45%,26%,16%,27%,19%,0%,19%,13%,0%,5%,1%,14%
COc1cccc(C2=C(Nc3cccc(O)c3)C(=O)NC2=O)c1 [SB-390771],0%,0%,0%,19%,2%,2%,0%,7%,15%,7%,16%,15%,8%,7%,5%,32%,0%,100%,26%,15%
Cc1ccc(NC(=O)c2cccc(N3CCCCC3)c2)cc1-c1ccc(C(=O)NCC2CC2)cc1 [GSK1917008],0%,27%,16%,11%,23%,12%,0%,13%,35%,68%,15%,5%,24%,14%,24%,21%,0%,0%,2%,12%
